# For some assays here: Measured potencies and affinities stand elsewhere.
# How the values were obtained:
# Parameters in all cases: scale not given: direction of the effect not stated beside the values
# [1] = biological target: Protein translocase subunit SecA (Escherichia coli (strain K12)) (UniProt P10408); experiment: Assay to Identify E. coli SecA ATPase Inhibitors; assay type: functional; conditions: 30 µM
# [2] = biological target: T1, Ubiquitin-activating enzyme e1, putative (Leishmania donovani (strain BPK282A1)) (UniProt E9BSI1); experiment: Leishmania donovani Ubiquitin Activating Enzyme (LdE1); assay type: functional; conditions: 30 µM
# T1 sequence (whole entry): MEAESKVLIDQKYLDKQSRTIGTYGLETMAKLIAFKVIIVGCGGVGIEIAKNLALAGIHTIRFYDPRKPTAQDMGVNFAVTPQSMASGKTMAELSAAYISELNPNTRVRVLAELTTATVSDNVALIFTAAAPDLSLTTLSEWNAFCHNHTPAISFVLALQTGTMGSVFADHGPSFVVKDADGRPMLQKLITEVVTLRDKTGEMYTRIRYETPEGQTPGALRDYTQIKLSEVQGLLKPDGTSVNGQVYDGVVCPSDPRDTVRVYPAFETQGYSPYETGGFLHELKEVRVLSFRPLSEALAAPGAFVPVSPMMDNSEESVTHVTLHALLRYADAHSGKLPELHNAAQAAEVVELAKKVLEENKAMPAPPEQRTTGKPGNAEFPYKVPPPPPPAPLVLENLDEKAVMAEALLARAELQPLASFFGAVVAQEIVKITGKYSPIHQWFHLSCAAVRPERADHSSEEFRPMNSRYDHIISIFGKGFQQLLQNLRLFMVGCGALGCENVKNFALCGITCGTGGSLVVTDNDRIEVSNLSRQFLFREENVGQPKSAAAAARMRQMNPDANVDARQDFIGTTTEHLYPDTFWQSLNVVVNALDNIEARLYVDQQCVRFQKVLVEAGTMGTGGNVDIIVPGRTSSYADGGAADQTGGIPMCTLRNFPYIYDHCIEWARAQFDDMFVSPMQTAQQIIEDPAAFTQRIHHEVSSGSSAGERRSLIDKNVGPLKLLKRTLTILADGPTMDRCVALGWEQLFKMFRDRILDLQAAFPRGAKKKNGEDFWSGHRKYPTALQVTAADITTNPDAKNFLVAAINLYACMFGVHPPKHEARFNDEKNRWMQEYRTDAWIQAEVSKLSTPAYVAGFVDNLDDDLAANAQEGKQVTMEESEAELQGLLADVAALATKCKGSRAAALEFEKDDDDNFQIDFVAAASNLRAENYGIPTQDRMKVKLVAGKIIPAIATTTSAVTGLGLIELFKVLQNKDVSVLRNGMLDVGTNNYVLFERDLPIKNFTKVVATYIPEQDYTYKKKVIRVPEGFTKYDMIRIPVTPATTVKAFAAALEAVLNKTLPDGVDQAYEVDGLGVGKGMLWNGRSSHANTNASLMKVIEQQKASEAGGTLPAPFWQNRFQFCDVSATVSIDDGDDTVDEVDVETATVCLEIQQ
# [3] = biological target: Sialic acid-binding Ig-like lectin 9 (Homo sapiens) (UniProt Q9Y336); experiment: Hs-Siglec9 ALPHAscreen SOP 20170721; conditions: 10 µM
# Chain of Sialic acid-binding Ig-like lectin 9 (Homo sapiens) (Q9Y336 whole entry): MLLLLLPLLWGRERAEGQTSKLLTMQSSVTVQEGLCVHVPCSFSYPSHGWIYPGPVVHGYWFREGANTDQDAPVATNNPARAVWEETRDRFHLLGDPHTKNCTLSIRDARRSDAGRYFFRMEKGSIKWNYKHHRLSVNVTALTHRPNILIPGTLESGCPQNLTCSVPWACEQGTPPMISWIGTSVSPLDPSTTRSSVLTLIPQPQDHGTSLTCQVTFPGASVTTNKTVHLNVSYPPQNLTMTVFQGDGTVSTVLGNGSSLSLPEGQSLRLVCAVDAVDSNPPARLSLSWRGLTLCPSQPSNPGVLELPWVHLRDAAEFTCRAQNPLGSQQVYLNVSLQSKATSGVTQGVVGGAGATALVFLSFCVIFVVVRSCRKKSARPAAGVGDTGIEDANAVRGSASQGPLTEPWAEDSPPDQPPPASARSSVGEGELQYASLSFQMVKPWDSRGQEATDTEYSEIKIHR
# Trypanosoma cruzi = experiment: Trypanosoma cruzi phosphomannomutase and mannose-1-phosphate guanylyltransferase assay; assay type: functional; conditions: 10 µM
# [4] = biological target: T2, Arginase-2, mitochondrial (Homo sapiens) (UniProt P78540); experiment: in vitro enzyme assay to detect the production of urea directly proportional to the activity of Arginase II; assay type: functional; conditions: 33.3 µM; note: in the data most compounds retested in dose-response had high values
# T2 sequence (whole entry): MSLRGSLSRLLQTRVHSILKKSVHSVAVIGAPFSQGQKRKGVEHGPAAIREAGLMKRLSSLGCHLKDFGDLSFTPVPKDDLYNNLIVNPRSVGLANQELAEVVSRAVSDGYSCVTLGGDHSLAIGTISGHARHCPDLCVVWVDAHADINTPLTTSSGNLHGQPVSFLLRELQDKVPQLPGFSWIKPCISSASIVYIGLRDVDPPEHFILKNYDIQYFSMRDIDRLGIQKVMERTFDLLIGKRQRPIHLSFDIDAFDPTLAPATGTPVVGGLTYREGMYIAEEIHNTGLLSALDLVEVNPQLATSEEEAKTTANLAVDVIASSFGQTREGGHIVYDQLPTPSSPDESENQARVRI
# [5] = biological target: T3, Proteasome subunit beta (Trypanosoma cruzi) (UniProt O96673); experiment: Trypanosoma cruzi proteasome chymotrypsin-like activity (TcProtChymo) assay.; note: in the data most compounds retested in dose-response had high values; assay type: functional; conditions: 9.37 µM
# T3 sequence (whole entry): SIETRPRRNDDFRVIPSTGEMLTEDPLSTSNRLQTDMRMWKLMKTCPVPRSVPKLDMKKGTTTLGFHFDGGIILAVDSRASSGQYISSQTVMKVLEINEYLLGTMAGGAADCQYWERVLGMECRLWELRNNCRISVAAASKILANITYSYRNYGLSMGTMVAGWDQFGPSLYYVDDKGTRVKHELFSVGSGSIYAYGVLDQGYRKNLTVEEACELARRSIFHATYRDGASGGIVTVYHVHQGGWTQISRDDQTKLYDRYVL
# Homo sapiens = species on record: Homo sapiens; experiment: To identify inhibition of the IFN signalling (Jak-Stat) pathway via expression of an eGFP reporter gene under the control of an IFN-stimulated response element (ISRE) containing MxA promoter.; assay type: functional; conditions: 30 µM
# [6] = biological target: T4, Tyrosyl-tRNA synthetase, putative (Trypanosoma cruzi (strain CL Brener)) (UniProt Q4DSP6); experiment: Trypanosoma cruzi tyrosyl tRNA synthetase (TcYRS) _High Tyrosine SOP; assay type: functional; conditions: 30 µM; note: in the data most compounds retested in dose-response had high values
# T4 sequence (whole entry): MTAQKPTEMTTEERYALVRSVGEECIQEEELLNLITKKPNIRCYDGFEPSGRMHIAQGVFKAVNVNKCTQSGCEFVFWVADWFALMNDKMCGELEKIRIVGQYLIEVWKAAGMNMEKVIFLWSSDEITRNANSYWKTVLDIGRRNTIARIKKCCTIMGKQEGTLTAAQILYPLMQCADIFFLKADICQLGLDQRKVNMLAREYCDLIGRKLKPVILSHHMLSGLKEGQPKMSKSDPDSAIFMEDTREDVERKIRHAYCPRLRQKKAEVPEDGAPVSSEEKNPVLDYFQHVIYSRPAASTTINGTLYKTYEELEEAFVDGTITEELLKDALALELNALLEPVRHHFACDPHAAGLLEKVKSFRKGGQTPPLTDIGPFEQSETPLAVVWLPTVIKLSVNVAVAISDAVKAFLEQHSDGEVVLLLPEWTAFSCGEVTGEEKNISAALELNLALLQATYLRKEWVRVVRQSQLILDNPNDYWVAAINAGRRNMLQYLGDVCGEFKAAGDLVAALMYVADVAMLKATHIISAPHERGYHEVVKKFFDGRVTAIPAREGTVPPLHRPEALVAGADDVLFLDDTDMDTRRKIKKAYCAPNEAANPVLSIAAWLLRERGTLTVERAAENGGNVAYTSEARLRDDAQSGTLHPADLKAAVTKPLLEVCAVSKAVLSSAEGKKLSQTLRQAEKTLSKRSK
# [7] = biological target: T4, Tyrosyl-tRNA synthetase, putative (Trypanosoma cruzi (strain CL Brener)); experiment: Trypanosoma cruzi tyrosyl tRNA synthetase (TcYRS) SOP; assay type: functional; conditions: 30 µM
# [8] = biological target: Chromo domain-containing protein 1 (Saccharomyces cerevisiae (strain ATCC 204508 / S288c) (Baker's yeast)) (UniProt P32657); experiment: ScCHD-1 Enzyme Inhibition Assay; assay type: functional; conditions: 30 µM; note: in the data most compounds retested in dose-response had high values
# Chain of Chromo domain-containing protein 1 (Saccharomyces cerevisiae (strain ATCC 204508 / S288c) (Baker's yeast)) (P32657 whole entry, the tested form may be a part): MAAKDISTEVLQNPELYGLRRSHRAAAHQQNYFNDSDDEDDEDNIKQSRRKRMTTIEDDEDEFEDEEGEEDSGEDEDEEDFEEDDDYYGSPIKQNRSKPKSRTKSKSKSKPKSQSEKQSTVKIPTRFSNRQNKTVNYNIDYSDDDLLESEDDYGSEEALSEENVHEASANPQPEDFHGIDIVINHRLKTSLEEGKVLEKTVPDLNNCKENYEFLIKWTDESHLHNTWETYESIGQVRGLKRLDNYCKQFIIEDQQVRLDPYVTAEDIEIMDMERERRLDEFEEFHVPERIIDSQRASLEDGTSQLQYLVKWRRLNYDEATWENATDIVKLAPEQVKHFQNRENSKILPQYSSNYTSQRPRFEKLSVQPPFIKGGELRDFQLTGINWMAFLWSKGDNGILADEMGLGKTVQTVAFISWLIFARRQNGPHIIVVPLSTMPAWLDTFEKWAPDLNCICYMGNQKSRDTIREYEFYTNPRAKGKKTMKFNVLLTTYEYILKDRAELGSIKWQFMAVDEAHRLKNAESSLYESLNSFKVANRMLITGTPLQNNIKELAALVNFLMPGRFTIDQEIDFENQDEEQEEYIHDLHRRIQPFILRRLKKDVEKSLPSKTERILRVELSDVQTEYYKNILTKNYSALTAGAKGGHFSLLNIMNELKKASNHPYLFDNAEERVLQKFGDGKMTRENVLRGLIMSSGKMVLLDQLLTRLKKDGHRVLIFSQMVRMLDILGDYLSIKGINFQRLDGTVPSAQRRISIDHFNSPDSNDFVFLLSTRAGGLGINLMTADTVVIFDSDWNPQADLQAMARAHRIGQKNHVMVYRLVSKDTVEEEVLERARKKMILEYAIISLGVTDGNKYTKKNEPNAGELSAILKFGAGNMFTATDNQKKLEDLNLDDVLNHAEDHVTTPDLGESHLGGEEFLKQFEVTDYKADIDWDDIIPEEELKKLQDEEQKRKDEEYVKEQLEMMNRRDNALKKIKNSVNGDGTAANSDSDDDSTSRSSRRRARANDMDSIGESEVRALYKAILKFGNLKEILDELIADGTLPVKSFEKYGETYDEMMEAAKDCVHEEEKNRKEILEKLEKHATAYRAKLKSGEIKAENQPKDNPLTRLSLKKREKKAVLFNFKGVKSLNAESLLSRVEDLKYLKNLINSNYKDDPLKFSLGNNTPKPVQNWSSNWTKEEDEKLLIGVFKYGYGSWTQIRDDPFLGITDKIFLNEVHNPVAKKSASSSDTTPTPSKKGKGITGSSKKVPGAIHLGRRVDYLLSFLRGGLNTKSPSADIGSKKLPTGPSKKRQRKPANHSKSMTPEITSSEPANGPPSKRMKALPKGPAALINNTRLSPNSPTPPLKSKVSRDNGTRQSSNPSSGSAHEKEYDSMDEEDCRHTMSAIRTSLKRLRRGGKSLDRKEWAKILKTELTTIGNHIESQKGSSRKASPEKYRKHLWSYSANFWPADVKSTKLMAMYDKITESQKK
# [9] = biological target: AMP-activated protein kinase, AMPK (Homo sapiens) (UniProt P54646+O43741+P54619+Q9UGJ0+Q9Y478+Q13131+Q9UGI9); experiment: AMP-dependent Kinase enzyme assay. An in vitro enzyme assay that detects ADP turnover that is directly proportional to AMPK activity. This uses naive AMPK that is activated during the assay with MK-8722; assay type: functional; conditions: 30 µM
# Chain of Protein translocase subunit SecA (Escherichia coli (strain K12)) (P10408 whole entry): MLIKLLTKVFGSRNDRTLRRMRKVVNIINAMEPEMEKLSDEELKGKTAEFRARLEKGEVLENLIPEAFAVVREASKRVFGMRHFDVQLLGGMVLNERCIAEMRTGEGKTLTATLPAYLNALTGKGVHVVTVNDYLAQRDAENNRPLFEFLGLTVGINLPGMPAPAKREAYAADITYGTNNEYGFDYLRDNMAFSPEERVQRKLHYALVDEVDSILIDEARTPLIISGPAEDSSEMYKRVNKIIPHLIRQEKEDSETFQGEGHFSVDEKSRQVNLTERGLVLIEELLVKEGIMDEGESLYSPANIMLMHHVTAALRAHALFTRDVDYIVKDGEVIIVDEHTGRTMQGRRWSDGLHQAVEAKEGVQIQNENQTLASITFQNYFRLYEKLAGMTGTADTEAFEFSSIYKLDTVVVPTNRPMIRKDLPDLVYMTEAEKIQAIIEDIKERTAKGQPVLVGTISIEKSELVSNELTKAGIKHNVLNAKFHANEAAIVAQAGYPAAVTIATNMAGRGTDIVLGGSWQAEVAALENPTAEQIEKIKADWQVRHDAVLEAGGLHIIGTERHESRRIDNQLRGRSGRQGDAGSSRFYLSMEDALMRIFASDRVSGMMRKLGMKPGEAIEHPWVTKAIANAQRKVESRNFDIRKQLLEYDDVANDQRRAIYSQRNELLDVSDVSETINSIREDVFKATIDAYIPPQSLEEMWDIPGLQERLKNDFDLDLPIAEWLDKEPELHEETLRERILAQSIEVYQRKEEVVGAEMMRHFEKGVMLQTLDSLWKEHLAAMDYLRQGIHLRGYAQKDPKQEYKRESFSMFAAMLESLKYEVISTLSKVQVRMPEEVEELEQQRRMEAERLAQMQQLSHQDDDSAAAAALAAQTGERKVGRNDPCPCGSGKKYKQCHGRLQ
SMILES,Percent Effect [1],Percent Effect [2],Percent Effect [3],Percent Effect (Trypanosoma cruzi),Percent Effect [4],Percent Effect [5],Percent Effect (Homo sapiens),Percent Effect [6],Percent Effect [7],Percent Effect [8],Percent Effect [9]
CCc1nc(C2CCCN2C(=O)CCCn2cccn2)no1 (stereo not drawn),-1.9%,5.2%,9.24%,4.66%,8.4%,8.25%,4.76%,1.96%,4.71%,-9.39%,–
COCc1nc(C(=O)NS(=O)(=O)c2ccc(C)s2)cs1,-1.18%,-5.13%,-1.4%,-5.35%,6.56%,-7.25%,18.7%,1.44%,1.21%,-0.772%,–
O=C(c1ccc2c(c1)OCO2)N1CCN(c2cnccn2)CC1,-4.95%,12.8%,-0.564%,-1.6%,4.51%,10.2%,16%,5.26%,13.2%,-6.8%,–
COc1cccc(CN2CCCC3(CCN(C(=O)c4ccco4)C3)C2)c1 (stereo not drawn),-3.23%,9.09%,0.7%,0.563%,5.02%,17.8%,5.54%,14.5%,15%,-3.31%,–
O=C(c1ccnnc1)N1CCC2(CC1)CC(N1CCOCC1)C2,0.141%,14.3%,-2.15%,-2.25%,5.48%,13.8%,22.2%,4.83%,2.5%,-8.83%,–
C[C@@H]1CN(C(=O)c2cccs2)C[C@]12CCN(CCN(C)C)C2=O,-6.68%,9.09%,2.17%,-6.57%,0.457%,9.87%,18%,0.966%,-5%,-8.48%,–
COCCc1noc(CNC2CCSC2)n1 (stereo not drawn),-5.2%,5.41%,11.7%,7.66%,1.75%,9.93%,-4.93%,5.85%,17.1%,-3.46%,–
Cn1cc(C(=O)NCc2ccc(OC3CCCCC3)nc2)ccc1=O,–,–,–,–,–,–,–,–,–,–,-0.122%
O=C(Nc1cccc2c1CCCC2)C1CCCN1c1nccs1 (stereo not drawn),-1.27%,5.13%,1.32%,-0.845%,4.51%,5.55%,-6.07%,8.13%,20.5%,13.6%,–
Nc1nccc(-c2c[nH]nc2C2CCCCC2)n1,1.44%,10.7%,-1.99%,-6.83%,3.1%,17.9%,99.6%,1.58%,0%,-6.8%,–
CCC(=O)N1CCC(O)(c2ncc(OC)nc2OC)CC1,-1.18%,9.33%,3.93%,-3.55%,3.1%,9.03%,8.31%,5.29%,7.5%,-17.1%,–
Cn1cnc2c1CCN(Cc1cccc(C(N)=O)c1)C2,-3.09%,7.69%,3.32%,0.657%,2.87%,-3.67%,7.29%,-0.478%,13.2%,4.07%,–
Cc1cc(C(=O)NC(C)CC(=O)c2ccco2)[nH]n1 (stereo not drawn),–,–,–,–,–,–,–,–,–,–,2.92%
O=C1CC(c2ccccc2)C2(CCN(Cc3ccccn3)CC2)N1 (stereo not drawn),0.295%,22.1%,-3.53%,-5.25%,3.2%,8.33%,18.5%,7.73%,15%,-9.1%,–
CCN(CC)C(=O)C(c1ccccc1)N1CCn2c(C)nnc2C1 (stereo not drawn),-4.22%,17.9%,9.65%,7.61%,0.82%,8.45%,10.3%,7.18%,22.9%,-4.71%,–
CC(=O)N1[C@@H](C(=O)NCC2CC2)C[C@@H]2CN(Cc3ccco3)C[C@@H]21,-0.254%,22.1%,-5.46%,-0.938%,3.2%,12.1%,9.99%,3.87%,7.5%,-7.56%,–
Fc1cccc(-c2nc(CN3CCn4c(nnc4C4CC4)C3)co2)c1,2.37%,0%,-4.75%,-5.42%,1.33%,8.4%,19%,0.526%,7.69%,-19%,–
CCc1nc(C)c(C(=O)NCCN2CCC(C)CC2)s1,-2.31%,-2.6%,7.15%,-4.1%,-2.25%,-6.84%,9.62%,0.98%,11.8%,-2.04%,–
O=C(NCc1cc[nH]n1)NCC(O)c1ccc(F)cc1F (stereo not drawn),-0.475%,8%,-0.795%,-4.82%,-0.444%,7.38%,-4.21%,5.79%,10.3%,-7.37%,–
COc1cc(S(=O)(=O)N2CCc3ccc(F)cc32)cc(C(=O)O)c1OC,-7.45%,10.7%,12.6%,-1.21%,0%,6.02%,4.5%,-3.68%,-5.13%,-15.2%,–
O=C(C1CC1)N1CC[C@H](O)[C@@H]1Cc1ccccc1,-7.5%,3.9%,-3.5%,-0.75%,1.37%,1.8%,-8.68%,2.9%,2.5%,-12.8%,–
Cc1occc1CNC(=O)N(CCCO)C1CCc2ccccc21 (stereo not drawn),-4.54%,10.7%,5.35%,3.41%,-1.77%,4.33%,16.1%,2.63%,7.69%,-8.92%,–
CCc1ncc2c(n1)CN(CC(=O)Nc1nnc(C)s1)CC2,-2.11%,5.33%,0.404%,-4.22%,5.32%,8.4%,-8.8%,6.84%,10.3%,-13.6%,–
COc1cccc(F)c1CN1CCC(c2nc(C)cc(C)n2)C1 (stereo not drawn),–,–,–,–,–,–,–,–,–,–,1.72%
Cn1cc(NC(=O)N2CCC(c3ccccc3)CC2)ccc1=O,-1.84%,51.3%,4.28%,8.92%,9.43%,2.3%,23%,0.478%,6.02%,1.81%,–
Cc1ccc(-c2cc(CN3CCOC(Cn4cncn4)C3)on2)cc1 (stereo not drawn),-2.91%,5.2%,4.78%,-0.56%,-1.43%,1.4%,12.8%,10.8%,18.8%,-5.72%,–

# From ChEMBL document CHEMBL3988442, “University of Dundee, Small-Polar-MMV Screening Library” (2021)
